This is a sample that favours compounds with a hit; in the whole collection about 1.9% have one here.
FUS yeast rescue – qHTS for Suppressors of FUS Proteinopathy: Primary screen using FUS-linked yeast assay; S. cerevisiae FUS-expressing, growth rescue, OD600, 24 h; Potency, µM (top dose mostly 76.6 µM), hits mostly activators; actives 0.24% (n = 390,000); note: nearly all actives have a fitted effect of over 55% in size
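Toxicity suppression screen in FUS-yeast. Cells induced with 2% galactose, starting OD 0.005, treated 24hr at 30C with compounds at multiple final concentrations; growth by OD600.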
LDHA inh – qHTS assay for inhibitors of human lactate dehydrogenase; L-lactate dehydrogenase A chain (Homo sapiens), P00338; actives 0.15% (n = 480,000); purified LDHA, NADH/diaphorase-resazurin fluorescence; stronger effect = lower value; activity change, % (values are at about 110 or 230 µM); in the data active = activity change below about -30%; inconclusive = mostly about -25% to -30%
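Resorufin fluorescence (ex540/em590), read at 0 and 20 min after diaphorase/resazurin addition, reports the NADH left after a 5 min room-temperature reaction of 2 nM human LDH5 with 0.06 mM NADH and 0.2 mM pyruvate.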
PTHR1 ag – qHTS for PTHR1 Agonists: Primary Screen | Parathyroid hormone/parathyroid hormone-related peptide receptor (Homo sapiens), Q03431 | HEK293 GP2 PTHR1 cells, GloSensor cAMP luminescence, 1 h | Potency, µM (highest dose often 115 µM), most hits filed as activators | actives 0.075% (n = 410,000) | AID 743266, 2014; note: nearly all actives have a fitted effect of over 55% in size
Target sequence (Q03431 whole entry, looked up): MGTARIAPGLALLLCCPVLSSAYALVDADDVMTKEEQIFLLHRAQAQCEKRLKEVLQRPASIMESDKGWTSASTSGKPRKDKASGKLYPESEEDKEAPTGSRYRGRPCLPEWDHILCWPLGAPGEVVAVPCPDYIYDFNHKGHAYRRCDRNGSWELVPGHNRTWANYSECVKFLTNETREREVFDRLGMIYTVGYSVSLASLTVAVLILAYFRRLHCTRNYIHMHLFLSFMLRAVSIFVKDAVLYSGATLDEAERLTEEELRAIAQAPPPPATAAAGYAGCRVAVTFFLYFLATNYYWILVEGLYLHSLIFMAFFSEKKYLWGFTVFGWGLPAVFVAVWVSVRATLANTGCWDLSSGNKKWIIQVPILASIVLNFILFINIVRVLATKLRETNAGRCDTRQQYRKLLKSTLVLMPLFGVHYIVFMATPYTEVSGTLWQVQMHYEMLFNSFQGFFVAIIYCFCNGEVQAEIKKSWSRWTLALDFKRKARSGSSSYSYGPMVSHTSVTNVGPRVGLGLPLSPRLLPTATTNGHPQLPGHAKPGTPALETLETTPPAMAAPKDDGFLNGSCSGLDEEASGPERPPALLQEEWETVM
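HEK-293-derived GP2 cells expressing PTHR1 and a GloSensor cAMP reporter, 3,000/well, plated overnight, given luciferin plus IBMX (each 0.5 mM as added) for 1 h at 37 °C, then compound for 1 h at 37 °C. Luminescence was read after 15 min at room temperature.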
TDP43 rescue – qHTS of TDP-43 Inhibitors | AID 652104, 2013 | actives 1.8% (n = 410,000) | TDP-43 expressing yeast growth rescue, BacTiter-Glo, 24 h | Potency, µM (doses to about 46.1 µM), usual class: activators; note: nearly all actives have a fitted effect of over 50% in size
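Growth rescue of TDP-43-toxic yeast measured as ATP luminescence (BacTiter-Glo). Cells grown to mid-log in raffinose, induced in galactose at OD600=0.02, exposed to compound 24 hr at 30 deg C.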
aSyn rescue – qHTS of alpha-syn Inhibitors. Yeast expressing alpha-synuclein, growth rescue, BacTiter-Glo, 24 h. Potency, µM (series often up to 46.1 µM), actives largely listed as activators. actives 0.14% (n = 370,000); note: nearly all actives have a fitted effect of over 65% in size
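Screening used galactose-induced yeast with toxic alpha-synuclein levels, exposed to compound for 24 hr at 30 deg C. Cell growth, read with BacTiter-Glo luminescence, gave the measured signal.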
Abeta yeast res – qHTS for compounds that reverse cellular toxicity of Amyloid beta (A-beta) peptide in yeast: Primary Screen; yeast expressing A-beta42, growth rescue, OD600, 48 h; response scale: 0% DMSO, 100% iron-clioquinol control; Potency, µM (titrated, usually from 46.1 µM), most hits filed as activators; actives 0.063% (n = 410,000); note: nearly all actives have a fitted effect of over 55% in size
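Yeast A-beta toxicity model in growth medium with pinned compounds, 48 h at 30 C; growth read as absorbance at 600 nm. Normalized to FeCl3/clioquinol equimolar mix (positive) and DMSO (negative).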
Numbers stand for hits; i = inactive; ? = inconclusive; nt = no result shown; [ ] = another dose, or the depositor's remark. Unless noted, calls come from the whole dose curve; as a rule, active = well fitted curve in the direction sought with a large enough effect; inconclusive = small, poorly fitted or top-dose-only effect, or another doubt; inactive = no such curve, though single readings can be large; an effect the other way counts as inactive or inconclusive.

SMILES	FUS yeast rescue	LDHA inh	PTHR1 ag	TDP43 rescue	aSyn rescue	Abeta yeast res
Nc1ccc(-c2ncc(-c3ccccc3)o2)cc1	i	i	i	i	i	i
Cn1ncc(Cl)c1C(=O)N1CCN(c2cccc(Cl)c2)CC1	i	i	i	14µM	i	i
COc1ccc(-c2cc(NC(C)=O)c3ncc(-c4cccc(C(F)(F)F)c4)n3c2)c(OC)c1	?	i	i	13µM	i	i
CC(C)c1ccccc1OCCNC(=O)c1cccnc1	i	i	i	i[0.397 µM]	i	i
N#CCSc1nc2c(cc1C#N)CCCCCC2	i	i	i	16µM	i	i
COc1ccc(-c2onc3ccc(Br)cc23)cc1OC	nt	i	nt	nt	nt	nt
O=C(COc1c(Br)cc(Br)c2cccnc12)N1CCc2ccccc2C1	i	i	i	?	12.6µM	i
O=[N+]([O-])c1cc(NS(=O)(=O)c2cc(Cl)sc2Cl)ccc1F	nt	i	nt	nt	nt	nt
CN(CC(=O)Nc1cccc(C(F)(F)F)c1)C1CCc2ccccc21 (stereo not given)	nt	i	nt	nt	nt	nt
Nc1cc2c(cc1C(=O)c1ccccc1F)OCCO2	i	i	i	17.8µM	i	i
CC(=O)Oc1ccc(-c2csc(Nc3ccc(Cl)cn3)n2)cc1	i	i	i	12.6µM	i	i
OC[C@@H]1CC[C@@H](Cc2ccc(-c3ccccc3)cc2)O1	i	i	i	11.2µM	17.8µM	i
CC(=O)Nc1nc2ccc(Br)cc2s1	i	i	i	13µM	i	i
Cc1ccc(Nc2nc(N)c([N+](=O)[O-])c(NCc3ccccc3)n2)cc1	i	i	i	i	i	i
CCNC12CC3CC(CC(C3)C1)C2	nt	i	nt	nt	nt	nt
O=C(Nc1ccccn1)c1cccc(S(=O)(=O)N2CCCc3ccccc32)c1	i	i	i	25.1µM	i[1.84 µM]	i
N/C(=N\OC(=O)c1cc([N+](=O)[O-])ccc1Cl)c1cccnc1	i	i	i	12.6µM	i	i
CCOC(=O)CCS(=O)(=O)c1nc(-c2ccccc2)cc(C(F)(F)F)n1	nt	i	i	15.8µM	i	i
CC(=O)c1cccc(Nc2nc(-c3sc(C)nc3C)cs2)c1	i	i	i	11.2µM	i	i
CCOC(=O)c1c(C(F)(F)F)cc(-c2ccc(F)cc2)nc1C	nt	i	i	i	i	i
Clc1ccc(-c2nnc(-c3cccnc3)o2)cc1	i	i	i	12.6µM	i	i
CCn1c(N2CCN(Cc3ccccc3F)CC2)nc2c1c(=O)[nH]c(=O)n2C	nt	i	nt	nt	nt	nt
COc1ccccc1Nc1nc(Cl)nc(NC(C)(C)C)n1	i	i	i	22µM	i	i
c1cc(CNC2CC2)ccn1	nt	i	nt	nt	nt	nt
Cc1nc2nncn2c(NCc2ccc(F)cc2)c1C	i	i	i	i	nt	i
SMILES	FUS yeast rescue	LDHA inh	PTHR1 ag	TDP43 rescue	aSyn rescue	Abeta yeast res
Cc1cc(NC(=O)CN2CCCCC2)no1	i	-32	i	i	i	i
Cc1ccc(C(=O)/C=C/c2ccc(-c3ccc(C)cc3)o2)cc1	14µM	i	i	i	i	i
Cc1ccc(NC(=O)N2CCC(c3ccccc3)C2)cc1C (stereo not given)	i	i	i	?	i	i
CC(=O)C(Cl)C(=O)Nc1ccccc1 (stereo not given)	i	i	i	3.55µM	i	i
O=S(=O)(NCc1ccco1)c1cnc(Cl)c(Br)c1	nt	i	i	14.1µM	?	i
Cn1c(=O)c2c(nc(Cl)n2CC(=O)N(C2CC2)C2CCS(=O)(=O)C2)n(C)c1=O (stereo not given)	nt	i	nt	nt	nt	nt
CCc1nnc(NC(=S)Nc2ccccc2)s1	i	i	i	13µM	i	?
CC(C)(C)c1csc(Sc2ccc([N+](=O)[O-])cn2)n1	i	i	i	11.2µM	i	i
O=C(NCC1CCCO1)c1cc2c([nH]c3ccccc32)c(-c2cccc(Cl)c2)n1 (stereo not given)	?	i	i	20µM	i	i
Brc1ccc(-c2nnc(-c3ccccc3Br)o2)cc1	i	i	i	i	i	i
Cc1ccc(O)c(Nc2nc3ccccc3c3nncn23)c1	i	i	i	i	nt	i
COc1cc(/C=N/NC(=S)NC2CC3C=CC2C3)cc(OC)c1OC (stereo not given)	i	i	i	i	i	?
CCc1ccc(C(=O)C(C)OC(=O)c2ccc(CO)cc2)cc1 (stereo not given)	nt	i	nt	nt	nt	nt
COc1ccc(-c2cc(C(F)(F)F)nc(S(C)(=O)=O)n2)cc1	i	i	i	12.6µM	i	i
Cc1nc(NC(C)C)sc1C(=O)NCCc1ccccc1	nt	i	nt	nt	nt	nt
O=S(=O)(c1ccccc1F)N1CCN(c2nc(-c3cccnc3)nc3ccccc23)CC1	i	i	i	i	i	i
COc1cccc(C(=O)Nc2ccccc2)c1	i	i	i	i	i	i
N#C/C(=C\c1ccccn1)c1nc2ccccc2s1	i	i	i	18µM	i	?
COc1ccc(-c2nc(C(=O)Nc3ccc(C(C)=O)cc3)nn2-c2cccc(Cl)c2)cc1	?	i	i	?	nt	i
CC(=O)c1cccc(OCC(=O)Nc2ccccc2N2CCOCC2)c1	i	i	i	22.4µM	i	i
Cn1c(SCC(=O)Nc2cccc(C(=O)O)c2)nnc1-c1cc2cc(Br)ccc2o1	i	-34.2	i	i	i	i
COc1ccccc1N1CCN(C(=O)COc2ccc(Cl)cc2Br)CC1	i	i	i	14µM	28µM	i

Assay outcomes: PubChem BioAssay, National Center for Advancing Translational Sciences (NCATS)
